PubChem BioAssay AID1159537 (DiRusso Lab, Biochemistry Department, University of Nebraska, 2015)
In all, about 44,000 compounds went through this assay and about 370 (0.84%) were called active. How the calls were made is not given here. The list comes from a sample in which actives are over-represented; it also holds similar structures and randomly drawn compounds.

experiment: compounds raising algal triacylglycerol storage – qHTS, Chlamydomonas reinhardtii, primary screen (AID 1159537); conditions: Chlamydomonas reinhardtii TAG, Nile Red fluorescence, 72 h; screened at 10 µM (by protocol);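 further: hits raise Nile Red signal meaning more stored TAG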

SMILES | outcome
O=C(Nc1ccc(OCC(=O)N2CCOCC2)cc1)c1cc(F)c(F)cc1Cl | inactive
CC(=O)c1ccc(N2CCN(C(=O)c3c(F)c(F)cc(C)c3Cl)CC2)c(F)c1 | inactive
COc1ccc(Cl)cc1N(CC(=O)NCC1CCCO1)S(C)(=O)=O (centres undefined) | inactive
O=C1CC(N2CCN(c3ccc([N+](=O)[O-])cc3)CC2)C(=O)N1c1cccc(Cl)c1 (centres undefined) | inactive
O=C1NCCCc2nc(N3CCOCC3)sc21 | inactive
COc1ccc(N(CC(=O)Nc2ccc(C)cc2)S(C)(=O)=O)c(OC)c1 | inactive
CN(C)CCNC(=O)c1ccc(Cl)cc1 | inactive
NC(=O)CN(Cc1ccccc1Cl)S(=O)(=O)c1ccc(Cl)cc1 | inactive
CCN(CC)CCC(=O)c1ccc(C(C)C)cc1 | inactive
CC(=O)c1cc2c(cc1NC(=O)c1ccccc1Cl)OCCO2 | inactive
COc1ccc(CNC(=O)C(c2ccccc2)c2ccccc2)cc1 | inactive
COc1cccc(OCCOc2ccc(C)cc2OC)c1 | inactive
Cc1ccc(CNC(=O)c2ccccc2Br)cc1 | inactive
Cc1ccc(C(=O)Nc2cccc(O)c2)cc1S(=O)(=O)N1CCC(C)CC1 | inactive
COc1ccc(/C=C(/NC(=O)c2ccco2)C(=O)Nc2ccc([N+](=O)[O-])cc2)cc1 | inactive
Cc1ccc(C(=O)N2CCN(c3ccccc3)CC2)cc1 | inactive
O=C(O)c1sc2cc(F)ccc2c1Cl | inactive
CC(=O)Nc1ccc(CN2CCN(c3ccc(C(C)=O)cc3)CC2)cc1 | inactive
COc1cc(/C=C(\C#N)c2nc3ccc(C)cc3[nH]2)c(Br)cc1O | inactive
COc1ccccc1CN(C)C1CCN(C)CC1 | inactive
COc1ccc(N=C2NC(=O)CC(C(=O)Nc3ccc(Cl)cc3)S2)cc1 (centres undefined) | inactive
CC(=O)c1ccc(NC(=O)c2ccc(CN(c3ccccc3)S(C)(=O)=O)cc2)cc1 | inactive
CN(C)CCCn1cnc2ccccc21 | inactive
CC1CCN(c2ccc(C(=O)O)cc2[N+](=O)[O-])CC1 | inactive

SMILES | outcome
O=C(COc1ccc(Br)cc1)Nc1ccc(N2CCOCC2)cc1 | inactive
O=C(Nc1ccccc1)Nc1ccccc1C(=O)N1CCOCC1 | active
O=C(Nc1cccc(Cl)c1)Nc1ccccn1 | inactive
Cc1ccc(C(C)C)cc1OCCN1CCCC1 | inactive
NC(=O)c1ccc(NC(=O)C(Sc2ccccc2)c2ccccc2)cc1 (centres undefined) | inactive
O=C(c1ccc([N+](=O)[O-])cc1)N1CCN(c2cccc(Cl)c2)CC1 | inactive
CCN1CCN(C2CCN(Cc3ccccc3)CC2)CC1 | inactive
O=S(=O)(NCCN1CCOCC1)c1ccc(I)cc1 | inactive
COc1c(S(=O)(=O)NCc2ccncc2)ccc(Cl)c1Cl | inactive
OCCN1CCN(C2CCN(Cc3ccc(Cl)cc3)CC2)CC1 | inactive
CC(=O)c1ccc(-c2ccc(C=O)o2)cc1 | inactive
Cc1cc(Cl)ccc1NC(=O)c1cccnc1 | inactive
NC(=O)c1ccc2[nH]c3c(c2c1)CCCC3 | inactive
CC(C)COc1ccc(C(=O)Nc2ccc([N+](=O)[O-])cc2Cl)cc1 | inactive
NC(=O)c1c(NC(=O)COc2ccc([N+](=O)[O-])cc2)sc2c1CCCC2 | inactive
NCCNc1ccc([N+](=O)[O-])c(N2CCCCC2)c1 | inactive
Cc1ccccc1N(C(F)F)S(=O)(=O)c1cc([N+](=O)[O-])ccc1C | inactive
Cc1ccc(OCCOCCN2CCN(C)CC2)c(Br)c1 | inactive
NC(N)=NS(=O)(=O)c1ccc(NC(=O)c2ccc([N+](=O)[O-])cc2)cc1 | inactive
O=C(Nc1ccccc1F)C1CC(=O)N(c2ccccc2F)C1 (centres undefined) | inactive
COc1cccc(NC(=O)CN2CCN(c3nc4ccc([N+](=O)[O-])cc4s3)CC2)c1 | inactive
Cc1cc(C)c(S(=O)(=O)NCCCN2CCOCC2)cc1Br | active
COc1ccc(C(=O)N2CCC(C(=O)Nc3ccc(OCc4ccccc4)cc3)CC2)cc1 | inactive
Cc1ccc(N2CCN(C3CCCCCC3)CC2)cc1 | active

SMILES | outcome
Cc1ccc(CN2CCOCC2)c(C)c1 | inactive
COc1ccc(OC)c(NC(=O)CC2CCCCC2)c1 | inactive
Cc1nc(-c2c[nH]c3ccccc23)cs1 | inactive
CS(=O)(=O)N(CC(=O)N1CCCC1)c1ccc(I)cc1 | inactive
O=C1CC(N2CCc3ccccc3C2)C(=O)N1c1ccc([N+](=O)[O-])cc1 (centres undefined) | active
CC(=O)N(c1ccccc1)C1CC(C)Nc2ccccc21 (centres undefined) | inactive
O=C(O)Cn1c2ccccc2c2cc([N+](=O)[O-])ccc21 | inactive
CN1CCN(C(=O)c2sc3cc(Cl)ccc3c2Cl)CC1 | active
Cc1ccc(C(=O)N(Cc2ccccc2)C(C)C)cc1[N+](=O)[O-] | inactive
CC1=C(C(=O)Nc2ccc(C)cn2)C(c2cccc(Cl)c2Cl)C2=C(CCCC2=O)N1 (centres undefined) | inactive
Cc1ccc(NC(=O)c2ccccc2Br)cc1C | inactive
O=C1CC(NCCc2ccccc2)C(=O)N1c1ccc(F)cc1 (centres undefined) | inactive
C=CCn1c(=O)c(C2=NS(=O)(=O)c3ccccc3N2)c(O)c2ccccc21 | inactive
CCCC1CCc2c(sc(NC(=O)C3C4C=CC(C4)C3C(=O)O)c2C(N)=O)C1 (centres undefined) | inactive
O=C(O)c1ccc(C(=O)O)c(S(=O)(=O)c2cc(C(=O)O)ccc2C(=O)O)c1 | inactive
O=C(c1cccc([N+](=O)[O-])c1)c1ccc2c(c1)C(=O)N(c1nccs1)C2=O | inactive
COCCN1C(=O)C(O)=C(C(=O)c2ccc(C)o2)C1c1cccc(Cl)c1 (centres undefined) | inactive
Clc1ccc(CN2CCOCC2)c(Cl)c1 | inactive
O=C(C1=C(O)C(=O)N(c2ncccn2)C1c1cccc([N+](=O)[O-])c1)c1ccco1 (centres undefined) | inactive
Cc1ccc(-c2nc(-c3cccnc3)no2)cc1Cl | inactive
O=C(NCc1ccncc1)C(=O)NCc1ccco1 | inactive
NC(=O)c1cc(NC(=O)CCC(=O)O)ccc1N1CCOCC1 | inactive
COc1cc(C=O)cc(Br)c1OCc1ccccn1 | inactive
NC(=O)CCSc1ccc(Cl)cc1 | inactive

SMILES | outcome
COc1ccccc1/C=C(/C#N)c1nc2ccccc2[nH]1 | inactive
Cn1c(SCC(=O)Nc2cccc([N+](=O)[O-])c2)nc2ccccc21 | inactive
COc1ccc(S(=O)(=O)N2CCN(c3ccccc3F)CC2)cc1OC | inactive
CC(C(=O)NCc1ccncc1)N(c1ccccc1)S(C)(=O)=O (centres undefined) | inactive
COc1ccc(C2C(=C(O)c3ccc(C)cc3)C(=O)C(=O)N2c2ccccn2)cc1 (centres undefined) | inactive
Cc1cc(OCCCCN2CCOCC2)ccc1C(C)C | active
O=C(NCC1CCNCC1)C(=O)NC1CCCCC1 | inactive
Cc1ccc(NS(=O)(=O)c2ccc(C(C)(C)C)cc2)cn1 | inactive
O=C(NC12CC3CC(CC(C3)C1)C2)c1ccccc1C(=O)NC12CC3CC(CC(C3)C1)C2 | inactive
CCc1cccc(C)c1NC(=O)c1cc(OC)cc(OC)c1 | inactive
O=C1CC(N2CCN(c3ccccc3O)CC2)C(=O)N1c1ccc(Br)cc1 (centres undefined) | inactive
O=C(Nc1cccc(F)c1)N1CCN(c2ccccc2F)CC1 | inactive
CC(=O)c1ccc(NC(=O)COc2ccc(Br)c(C)c2)cc1 | inactive
O=C(Nc1ccccc1)N1CCN(Cc2ccccc2)CC1 | inactive
Clc1ccc(OCCOCCN2CCCC2)c(Br)c1 | active
O=C(Nc1cccnc1)c1cccc(C(=O)Nc2cccnc2)c1 | inactive
CCC(=O)Nc1ccccc1C(=O)N1CCN(Cc2ccccc2)CC1 | inactive
O=C(NCCc1ccc(F)cc1)C1CC(=O)N(c2ccccc2)C1 (centres undefined) | inactive
O=C(CCCOc1ccc(Cl)cc1Cl)N1CCCC1 | inactive
C(=C\c1ccccc1)/CN1CCN(CC2CCCCC2)CC1 | active
O=C(COc1ccc([N+](=O)[O-])cc1)Nc1cccc(Br)c1 | inactive
CCOc1ccc(N2C(=O)CC(SCC(=O)Nc3ccc(F)cc3)C2=O)cc1 (centres undefined) | inactive
O=C(COc1ccc(F)cc1)NCc1ccco1 | inactive
COc1ccc(C(O)=C2C(=O)C(=O)N(CCN3CCOCC3)C2c2ccncc2)cc1C (centres undefined) | inactive

SMILES | outcome
Clc1ccc(-n2nnnc2SCc2nn[nH]n2)cc1 | inactive
Nc1cc(-c2ccccc2)nn1-c1ccccc1 | inactive
O=C(/C=C/c1ccc(-c2ccccc2Cl)o1)c1ccco1 | inactive
O=S(=O)(CCc1ccccc1)Nc1ccccc1 | inactive
COc1ccc(C(=O)NCCCN2CCOCC2)cc1Br | inactive
Cc1nnc(NC(=O)CSc2nnnn2-c2ccc(Cl)cc2)s1 | inactive
O=C(COc1ccc([N+](=O)[O-])cc1)Nc1ccc(Cl)cc1 | inactive
Cc1ccc(C(=O)CNc2ccc(F)cc2)cc1 | inactive
O=C(COc1ccc(Br)cc1)N1CCN(c2ccccc2F)CC1 | inactive
O=C(Nc1cccc(Cl)c1Cl)c1ccc(I)o1 | inactive
CC(=O)N1CCN(Cc2c(Cl)cccc2Cl)CC1 | inactive
CC(C)c1ccc(OCC(=O)N2CCCC2)cc1 | inactive
O=C(c1ccc([N+](=O)[O-])cc1)N1CCN(C2CCCC2)CC1 | inactive
O=S(=O)(Nc1cccc(O)c1)c1ccc(-c2ccccc2)cc1 | inactive
CCCc1ccc(OCC(O)CN2CCN(CCO)CC2)cc1 (centres undefined) | inactive
O=C(Nc1ccc([N+](=O)[O-])cc1Br)c1ccncc1 | inactive
COc1ccc(Cl)cc1NC(=O)CSc1nc2ncccc2[nH]1 | inactive
CC1(C)CC(=O)c2cnc3cc(-c4ccccc4)nn3c2C1 | inactive
Cc1cc(C)nc(NS(=O)(=O)c2ccc(N/C=C\C(=O)c3cccs3)cc2)n1 | inactive
CCOc1ccc(NC(=O)Nc2nnc(Cc3ccc(OC)cc3)s2)cc1 | inactive
Cc1ccc(C(C)C)c(OCC(O)CN2CCCC(C)C2)c1 (centres undefined) | inactive
O=C(O)c1sc2ccccc2c1Cl | inactive
Clc1ccc(OCc2nc(-c3cccnc3)no2)c(Cl)c1 | inactive
